# About 8,800 targets were measured; listed, in parts, are those with a hit and a random draw of the rest. About 0.5% of all pairs of compound and target were hits. Values without a mark were called inactive.
# Legend:
# Assay in all cases: log2 fold change, soluble protein after heating vs DMSO (PISA); higher = thermal stabilisation; K562 lysate, 10 uM; active = over 0.2 and 3.5 SD of the protein, either way, in both replicates (recomputed)
# vemurafenib = compound: CCCS(=O)(=O)Nc1ccc(F)c(C(=O)c2c[nH]c3ncc(-c4ccc(Cl)cc4)cc23)c1F [vemurafenib]
# Procedure, shortened: (§1)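 To prepare the extract, K562 pellets were dounce-homogenised in PBS pH 7.4 with 1 mM MgCl2, giving crude material at 1 mg/mL protein. This was treated with 10 μM compound for 30 min, then heated in aliquots for 3 min over 48°C-58°C before pooling and addition of NP-40 to 0.5% at 4°C. Centrifugation at 21,000xg for 90 min left soluble protein in the supernatant, which TMTpro 16plex LC-MS/MS quantified with equalised channel sums. Results are log-two fold changes in thermal stability compared with solvent controls, from duplicates.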
# [1] = compound: CCCS(=O)(=O)Nc1ccc(F)c(C(=O)c2c[nH]c3ncc(Cl)cc23)c1F
# Procedure, shortened: as §1
# barasertib = compound: CCN(CCCOc1ccc2c(Nc3cc(CC(=O)Nc4cccc(F)c4)[nH]n3)ncnc2c1)CCOP(=O)(O)O [barasertib]
# Procedure, shortened: as §1
# [2] = compound: CC[C@@H]1C(=O)N(C)c2cnc(Nc3ccc(C(=O)NC4CCN(C)CC4)cc3OC)nc2N1C1CCCC1
# Procedure, shortened: as §1
# volasertib = compound: CC[C@@H]1C(=O)N(C)c2cnc(Nc3ccc(C(=O)N[C@H]4CC[C@H](N5CCN(CC6CC6)CC5)CC4)cc3OC)nc2N1C(C)C [volasertib]
# Procedure, shortened: as §1
# [3] = compound: CCn1c(C(=O)N(C2CC2)C2CC2)cc2c3c(ncn3C)c(Nc3cc(C)n(C)n3)nc21
# Procedure, shortened: as §1
# [4] = compound: CCn1cc(-c2ccnc3[nH]c(-c4cccc(CN(C)C)c4)cc23)c(-c2ccc(NC(=O)N(C)C)cc2)n1
# Procedure, shortened: as §1
# [5] = compound: CN1CCC(CNc2ccc3ncc(-c4cccc(OC(F)(F)F)c4)n3n2)CC1
# Procedure, shortened: as §1
# saracatinib = compound: CN1CCN(CCOc2cc(OC3CCOCC3)c3c(Nc4c(Cl)ccc5c4OCO5)ncnc3c2)CC1 [saracatinib]
# Procedure, shortened: as §1
# sotrastaurin = compound: CN1CCN(c2nc(C3=C(c4c[nH]c5ccccc45)C(=O)NC3=O)c3ccccc3n2)CC1 [sotrastaurin]
# Procedure, shortened: as §1
# alvocidib = compound: CN1CC[C@H](c2c(O)cc(O)c3c(=O)cc(-c4ccccc4Cl)oc23)[C@H](O)C1 [alvocidib]
# Procedure, shortened: as §1
# Tubastatin A = compound: CN1CCc2c(c3ccccc3n2Cc2ccc(C(=O)NO)cc2)C1 [Tubastatin A]
# Procedure, shortened: as §1
# [6] = compound: CNC(=O)C1=CC=CC=C1NC2=NC(=NC=C2Cl)NC3=C(C=C(C=C3)N4CCOCC4)OC
# Procedure, shortened: as §1
# defactinib = compound: CNC(=O)c1ccc(Nc2ncc(C(F)(F)F)c(NCc3nccnc3N(C)S(C)(=O)=O)n2)cc1 [defactinib]
# Procedure, shortened: as §1
# [7] = compound: CNc1nc(-c2ccc3c(N)n[nH]c3c2)cc(N2C[C@@H](C(=O)NC3CCCCC3)CC[C@H]2C)n1
# Procedure, shortened: as §1
# encorafenib = compound: COC(=O)N[C@@H](C)CNc1nccc(-c2cn(C(C)C)nc2-c2cc(Cl)cc(NS(C)(=O)=O)c2F)n1 [encorafenib]
# Procedure, shortened: as §1
# [8] = compound: COC(=O)[C@H](CCSC)NC(=O)C1=C(C=C(C=C1)NC[C@H](CS)N)C2=CC=CC=C2
# Procedure, shortened: as §1
# alisertib = compound: COc1cc(Nc2ncc3c(n2)-c2ccc(Cl)cc2C(c2c(F)cccc2OC)=NC3)ccc1C(=O)O [alisertib]
# Procedure, shortened: as §1
# [9] = compound: COc1cc2nc(-c3cc(F)ccc3O)nc(N[C@@H]3CNC[C@H]3C(C)(C)O)c2cc1OC
# Procedure, shortened: as §1
# gefitinib = compound: COc1cc2ncnc(Nc3ccc(F)c(Cl)c3)c2cc1OCCCN1CCOCC1 [gefitinib]
# Procedure, shortened: as §1
# UniProt Q9NUY8, sequence (Q9NUY8 whole entry, looked up): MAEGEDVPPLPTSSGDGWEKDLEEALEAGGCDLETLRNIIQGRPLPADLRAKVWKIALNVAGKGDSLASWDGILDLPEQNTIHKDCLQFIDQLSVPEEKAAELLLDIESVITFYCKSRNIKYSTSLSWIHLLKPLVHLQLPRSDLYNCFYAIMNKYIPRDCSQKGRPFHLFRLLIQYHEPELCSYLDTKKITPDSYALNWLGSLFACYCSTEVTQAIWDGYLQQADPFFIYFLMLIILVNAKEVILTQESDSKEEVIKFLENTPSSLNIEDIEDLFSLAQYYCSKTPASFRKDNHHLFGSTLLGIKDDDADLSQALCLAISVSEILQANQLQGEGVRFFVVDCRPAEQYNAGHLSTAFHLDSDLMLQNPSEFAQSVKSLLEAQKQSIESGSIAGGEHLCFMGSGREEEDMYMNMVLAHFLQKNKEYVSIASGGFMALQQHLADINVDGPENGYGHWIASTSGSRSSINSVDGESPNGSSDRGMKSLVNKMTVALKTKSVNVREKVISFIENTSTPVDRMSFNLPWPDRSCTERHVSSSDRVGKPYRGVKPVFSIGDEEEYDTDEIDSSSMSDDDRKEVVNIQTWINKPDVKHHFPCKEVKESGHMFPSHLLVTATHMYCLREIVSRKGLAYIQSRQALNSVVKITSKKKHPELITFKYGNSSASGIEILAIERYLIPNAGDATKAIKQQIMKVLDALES
# UniProt P51668, sequence (P51668 whole entry, looked up): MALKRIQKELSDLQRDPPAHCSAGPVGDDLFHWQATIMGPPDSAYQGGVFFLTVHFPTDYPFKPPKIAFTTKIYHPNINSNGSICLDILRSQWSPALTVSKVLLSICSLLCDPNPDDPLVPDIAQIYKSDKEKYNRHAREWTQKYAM
# UniProt Q14258, sequence (Q14258 whole entry, looked up): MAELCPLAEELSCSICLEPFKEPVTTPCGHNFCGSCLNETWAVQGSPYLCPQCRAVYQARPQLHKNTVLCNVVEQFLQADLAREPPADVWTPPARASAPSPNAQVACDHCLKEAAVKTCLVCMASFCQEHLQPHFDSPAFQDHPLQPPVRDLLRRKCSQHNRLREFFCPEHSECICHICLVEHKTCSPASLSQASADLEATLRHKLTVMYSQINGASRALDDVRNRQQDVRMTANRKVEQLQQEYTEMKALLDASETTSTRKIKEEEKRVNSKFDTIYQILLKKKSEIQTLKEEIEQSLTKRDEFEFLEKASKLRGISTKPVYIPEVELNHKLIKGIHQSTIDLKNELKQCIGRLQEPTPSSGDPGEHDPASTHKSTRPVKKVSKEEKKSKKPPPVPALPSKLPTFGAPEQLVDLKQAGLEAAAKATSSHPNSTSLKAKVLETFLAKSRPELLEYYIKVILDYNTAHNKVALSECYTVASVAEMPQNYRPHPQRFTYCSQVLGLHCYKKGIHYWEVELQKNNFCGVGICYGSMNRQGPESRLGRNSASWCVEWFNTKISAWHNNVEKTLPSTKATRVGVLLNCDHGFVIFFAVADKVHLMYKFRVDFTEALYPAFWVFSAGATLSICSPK
# UniProt Q5JUR7, sequence (Q5JUR7 whole entry, looked up): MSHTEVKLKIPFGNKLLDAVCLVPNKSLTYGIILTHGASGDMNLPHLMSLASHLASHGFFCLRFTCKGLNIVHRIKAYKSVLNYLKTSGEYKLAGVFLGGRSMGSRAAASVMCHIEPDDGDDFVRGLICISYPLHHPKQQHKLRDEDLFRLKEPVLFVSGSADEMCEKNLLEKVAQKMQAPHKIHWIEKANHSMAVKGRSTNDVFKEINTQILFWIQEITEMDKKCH
# UniProt P62256, sequence (P62256 whole entry, looked up): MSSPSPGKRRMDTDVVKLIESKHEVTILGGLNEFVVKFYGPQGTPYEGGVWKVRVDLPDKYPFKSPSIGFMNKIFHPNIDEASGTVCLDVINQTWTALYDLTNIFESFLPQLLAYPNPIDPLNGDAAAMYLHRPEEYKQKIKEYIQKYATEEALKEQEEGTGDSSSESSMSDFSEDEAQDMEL
# UniProt Q6IPR3, sequence (Q6IPR3 whole entry, looked up): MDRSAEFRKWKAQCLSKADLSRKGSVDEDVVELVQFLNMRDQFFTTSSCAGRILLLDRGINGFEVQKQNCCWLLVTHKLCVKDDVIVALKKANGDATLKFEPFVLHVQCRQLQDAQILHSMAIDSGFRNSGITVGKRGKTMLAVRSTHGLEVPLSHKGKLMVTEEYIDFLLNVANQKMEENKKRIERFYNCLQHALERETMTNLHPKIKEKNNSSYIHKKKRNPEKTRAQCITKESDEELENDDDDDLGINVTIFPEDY
# UniProt P33981, sequence (P33981 whole entry, looked up): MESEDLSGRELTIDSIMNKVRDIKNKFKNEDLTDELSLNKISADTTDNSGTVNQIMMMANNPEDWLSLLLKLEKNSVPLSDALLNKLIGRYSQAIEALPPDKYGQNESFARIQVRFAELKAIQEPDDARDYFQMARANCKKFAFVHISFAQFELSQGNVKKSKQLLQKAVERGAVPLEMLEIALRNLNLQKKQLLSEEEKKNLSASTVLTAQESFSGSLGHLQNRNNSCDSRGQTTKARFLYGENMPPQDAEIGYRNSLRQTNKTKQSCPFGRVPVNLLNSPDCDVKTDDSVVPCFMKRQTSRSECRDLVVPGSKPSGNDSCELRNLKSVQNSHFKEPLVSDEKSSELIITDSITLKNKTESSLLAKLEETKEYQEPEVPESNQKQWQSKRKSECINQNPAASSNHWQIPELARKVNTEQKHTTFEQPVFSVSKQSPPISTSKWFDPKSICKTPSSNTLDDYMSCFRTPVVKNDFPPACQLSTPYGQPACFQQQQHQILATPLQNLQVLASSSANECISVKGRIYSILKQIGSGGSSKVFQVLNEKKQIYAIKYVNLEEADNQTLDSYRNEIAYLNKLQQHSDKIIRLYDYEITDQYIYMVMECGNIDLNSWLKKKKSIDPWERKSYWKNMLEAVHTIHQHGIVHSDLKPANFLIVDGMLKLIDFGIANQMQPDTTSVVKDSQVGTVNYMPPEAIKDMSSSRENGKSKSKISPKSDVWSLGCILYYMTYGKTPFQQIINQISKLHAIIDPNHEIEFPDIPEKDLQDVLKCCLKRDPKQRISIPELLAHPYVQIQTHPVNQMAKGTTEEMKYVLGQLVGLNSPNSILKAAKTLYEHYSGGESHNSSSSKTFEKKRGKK
# UniProt Q15386, sequence (Q15386 whole entry, looked up): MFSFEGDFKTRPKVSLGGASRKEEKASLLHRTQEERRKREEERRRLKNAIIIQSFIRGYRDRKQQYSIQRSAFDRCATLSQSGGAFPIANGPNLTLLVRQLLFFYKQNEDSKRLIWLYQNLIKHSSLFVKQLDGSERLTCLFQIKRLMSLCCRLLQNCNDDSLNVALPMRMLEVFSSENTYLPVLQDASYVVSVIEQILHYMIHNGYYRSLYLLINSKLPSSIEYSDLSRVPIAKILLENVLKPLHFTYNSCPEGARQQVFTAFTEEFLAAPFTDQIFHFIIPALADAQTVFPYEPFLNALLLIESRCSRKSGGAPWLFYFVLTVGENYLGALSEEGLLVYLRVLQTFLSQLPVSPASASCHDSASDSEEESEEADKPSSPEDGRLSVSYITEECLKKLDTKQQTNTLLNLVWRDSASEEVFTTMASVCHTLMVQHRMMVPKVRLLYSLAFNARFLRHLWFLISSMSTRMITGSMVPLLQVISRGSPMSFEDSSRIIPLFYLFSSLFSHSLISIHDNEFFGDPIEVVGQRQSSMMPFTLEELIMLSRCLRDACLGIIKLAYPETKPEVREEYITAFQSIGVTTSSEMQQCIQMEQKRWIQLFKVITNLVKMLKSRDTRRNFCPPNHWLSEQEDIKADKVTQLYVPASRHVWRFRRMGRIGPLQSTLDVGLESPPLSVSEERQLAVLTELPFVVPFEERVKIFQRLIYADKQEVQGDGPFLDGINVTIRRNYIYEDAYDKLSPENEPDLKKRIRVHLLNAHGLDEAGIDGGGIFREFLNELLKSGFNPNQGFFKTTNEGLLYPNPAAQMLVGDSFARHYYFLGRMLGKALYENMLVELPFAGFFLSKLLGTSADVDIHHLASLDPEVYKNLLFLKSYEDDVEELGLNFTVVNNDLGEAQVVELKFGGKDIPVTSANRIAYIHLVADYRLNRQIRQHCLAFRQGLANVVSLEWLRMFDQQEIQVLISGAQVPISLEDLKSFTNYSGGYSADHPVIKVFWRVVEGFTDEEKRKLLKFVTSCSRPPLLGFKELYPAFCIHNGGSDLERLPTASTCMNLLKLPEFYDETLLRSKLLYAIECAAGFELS
# UniProt P15923, sequence (P15923 whole entry, looked up): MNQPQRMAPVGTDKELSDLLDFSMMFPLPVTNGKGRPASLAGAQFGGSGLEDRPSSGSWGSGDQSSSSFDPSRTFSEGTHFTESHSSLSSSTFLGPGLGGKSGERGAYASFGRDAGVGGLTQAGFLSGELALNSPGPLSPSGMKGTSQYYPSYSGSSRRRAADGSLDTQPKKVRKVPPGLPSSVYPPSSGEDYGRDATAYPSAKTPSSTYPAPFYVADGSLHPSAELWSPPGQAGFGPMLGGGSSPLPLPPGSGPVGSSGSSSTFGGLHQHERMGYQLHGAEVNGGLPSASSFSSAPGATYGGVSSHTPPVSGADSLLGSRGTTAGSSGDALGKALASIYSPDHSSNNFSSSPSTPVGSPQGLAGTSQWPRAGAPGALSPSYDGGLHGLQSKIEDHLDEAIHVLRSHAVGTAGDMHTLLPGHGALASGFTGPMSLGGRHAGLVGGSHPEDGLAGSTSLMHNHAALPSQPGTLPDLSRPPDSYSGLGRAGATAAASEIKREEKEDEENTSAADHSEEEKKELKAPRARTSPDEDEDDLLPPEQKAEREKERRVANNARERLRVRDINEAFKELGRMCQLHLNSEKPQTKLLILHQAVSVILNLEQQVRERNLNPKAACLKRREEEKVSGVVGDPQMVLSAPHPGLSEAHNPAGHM
# UniProt P67936, sequence (P67936 whole entry, looked up): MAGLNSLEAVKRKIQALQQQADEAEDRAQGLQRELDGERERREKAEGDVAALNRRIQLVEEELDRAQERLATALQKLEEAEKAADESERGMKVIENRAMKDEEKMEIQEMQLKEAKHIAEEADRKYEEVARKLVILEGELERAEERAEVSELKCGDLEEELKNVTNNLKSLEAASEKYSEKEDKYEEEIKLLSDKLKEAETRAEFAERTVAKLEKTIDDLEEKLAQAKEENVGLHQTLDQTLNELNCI
Target,log2 fold change (vemurafenib),log2 fold change [1],log2 fold change (barasertib),log2 fold change [2],log2 fold change (volasertib),log2 fold change [3],log2 fold change [4],log2 fold change [5],log2 fold change (saracatinib),log2 fold change (sotrastaurin),log2 fold change (alvocidib),log2 fold change (Tubastatin A),log2 fold change [6],log2 fold change (defactinib),log2 fold change [7],log2 fold change (encorafenib),log2 fold change [8],log2 fold change (alisertib),log2 fold change [9],log2 fold change (gefitinib)
UBE2H (UniProt P62256),-0.032,-0.013,-0.006,0.011,0.004,-0.055,0.166,-0.227 (active),-0.056,-0.02,0.11,0.076,-0.03,0.025,-0.061,0.001,-0.01,0.004,-0.029,0.044
TCF3 (UniProt P15923),-0.01,0.002,0.012,0.129,0.002,0.047,0.028,0.043,-0.158,0.002,-0.039,-0.066,0.034,0.089,0.19,0.135,-0.051,0.047,0.027,0.023
TYW3 (UniProt Q6IPR3),0.024,0.017,0.017,0.038,-0.002,-0.02,-0.218,0.031,-0.031,-0.003,-0.033,0.014,-0.007,-0.021,0.061,0.027,-0.064,-0.03,0.019,0.01
TPM4 isoform 2 (UniProt P67936),0.031,-0.016,0.021,0.052,0.005,0.048,0.525 (active),-0.231,-0.001,-0.03,0.062,0.03,-0.027,-0.059,0.028,-0.004,-0.077,-0.098,-0.01,-0.004
UBE2D1 (UniProt P51668),-0.013,0.022,0.014,0.012,-0.046,0.089,0.007,-0.025,0.043,-0.021,0.003,-0.045,0.06,0.028,-0.027,-0.025,-0.042,0.028,-0.036,0.106
TTK (UniProt P33981),-0.009,0.02,0.06,0.089,-0.026,-0.048,-0.018,0.01,-0.037,0.072,-0.004,-0.141,0.616 (active),0.434 (active),0.101,0.004,-0.02,0.078,0.103,-0.102
UBE3C (UniProt Q15386),-0.001,0.006,0.016,-0.021,-0.073,0.086,-0.075,0.002,0.04,0.03,0,-0.084,0.023,0.033,0.024,0.076,-0.145,0.022,0,-0.026
TOPBP1 (UniProt Q92547),0.024,-0.08,0.018,0.012,-0.079,-0.029,0.305 (active),-0.071,-0.003,0.02,0.024,-0.067,0.033,0.047,0.01,-0.024,0.108,-0.039,0.034,0.008
TRMT2A (UniProt Q8IZ69),-0.028,0.004,0.016,-0.019,-0.045,0.005,-0.016,0.009,-0.007,0.002,-0.014,-0.144,0.019,0.041,-0.018,0.019,0.098,0.043,0.007,0.007
TRIM25 (UniProt Q14258),0.017,0.012,0.001,-0.024,-0.006,-0.007,0.029,-0.035,-0.002,-0.05,0.022,-0.04,0.009,-0.009,0.042,-0.011,-0.058,-0.01,-0.002,-0.029
TMEM87A (UniProt Q8NBN3),0.032,-0.007,-0.025,0.008,-0.006,-0.026,-0.114,0.332 (active),-0.001,0.017,-0.076,-0.013,-0.012,-0.006,-0.017,0.022,-0.045,-0.02,0.015,0.022
TLK1 isoform 2 (UniProt Q9UKI8),0.001,-0.003,0.06,-0.048,-0.078,0.01,-0.092,0.072,0.014,0.393 (active),-0.05,-0.092,0.046,0.16,0.023,-0.045,-0.14,-0.028,0.05,0.01
TBC1D23 (UniProt Q9NUY8),-0.003,0.011,0,-0.027,-0.029,-0.012,-0.058,0.023,0.012,0.017,0,-0.076,0.025,-0.006,0.05,-0.009,-0.019,-0.014,0.002,-0.006
TRAPPC9 isoform 2 (UniProt Q96Q05),0.053,0.001,0.007,-0.004,-0.059,0.021,0.011,0.019,0.005,-0.035,-0.017,-0.128,0.002,-0.011,-0.075,0.022,-0.015,-0.036,0.021,-0.017
TMEM263 (UniProt Q8WUH6),0.086,-0.024,0.19,0.133,0.023,0.097,-0.034,-0.242,0.109,-0.003,0.013,0.266,0.116,0.213,-0.013,0.285,0.154,0.202,0.398,0.222
TEX30 (UniProt Q5JUR7),0.008,0.033,0.109,-0.077,-0.051,0.005,-0.301,0.088,-0.011,-0.023,-0.021,-0.066,0.066,-0.097,0.07,0.047,0.007,0.101,0.041,0.058

# Reference: the supplement of paper PMC10849652
